Shown are actives, neighbours in structure and some others; about 17% of the full set was active somewhere.
TDP1 cell CPT – qHTS for Inhibitors of human tyrosyl-DNA phosphodiesterase 1 (TDP1): qHTS in cells in presence of CPT; chicken DT40 Tdp1-/-;hTDP1 cells + 20 nM CPT, ATP luminescence, 48 h; Potency, µM (titrated, usually from 46.2 µM), hits mostly inhibitors; 420,000 tested, 12% active; further: nearly all actives have a fitted effect of over 55% in size
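Cell growth measured by CellTiter-Glo luminescence after a minimum 48 h, 37 C compound exposure with 20 nM CPT in Tdp1-knockout DT40 cells stably expressing hTDP1, seeded 400/well; qHTS titration format.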
TDP1 inh – qHTS Assay for Inhibitors of Tyrosyl-DNA Phosphodiesterase (TDP1); Tyrosyl-DNA phosphodiesterase 1 (Homo sapiens), Q9NUW8; recombinant TDP1, AlphaScreen DNA substrate cleavage; Potency, µM (top dose mostly 130 µM), most hits filed as inhibitors; 350,000 tested, 0.28% active; AID 485290, 2010; further: nearly all actives have a fitted effect of over 40% in size
Target sequence (Q9NUW8 whole entry, looked up): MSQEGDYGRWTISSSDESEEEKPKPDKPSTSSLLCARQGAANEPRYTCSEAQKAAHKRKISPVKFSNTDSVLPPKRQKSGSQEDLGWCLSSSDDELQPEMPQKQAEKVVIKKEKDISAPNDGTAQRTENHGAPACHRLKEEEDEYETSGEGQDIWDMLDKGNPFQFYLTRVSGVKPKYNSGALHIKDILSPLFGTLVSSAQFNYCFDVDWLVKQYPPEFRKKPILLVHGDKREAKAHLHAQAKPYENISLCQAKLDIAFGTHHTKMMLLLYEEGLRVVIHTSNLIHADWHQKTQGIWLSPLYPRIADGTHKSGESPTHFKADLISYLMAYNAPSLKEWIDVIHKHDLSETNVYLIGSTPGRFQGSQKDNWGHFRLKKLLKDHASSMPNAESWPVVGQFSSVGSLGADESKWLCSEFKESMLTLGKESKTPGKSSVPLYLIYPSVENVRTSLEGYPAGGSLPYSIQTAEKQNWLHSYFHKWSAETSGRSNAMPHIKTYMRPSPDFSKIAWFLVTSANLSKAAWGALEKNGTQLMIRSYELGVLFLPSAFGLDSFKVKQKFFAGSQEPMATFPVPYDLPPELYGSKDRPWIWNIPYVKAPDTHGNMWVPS
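Signal: AlphaScreen proximity between streptavidin donor and anti-FITC acceptor beads on intact substrate. Reaction: Tdp1 1 nM, substrate 15 nM final, 5 min RT after 15 min compound preincubation.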
ClpP mod – qHTS Assay for Activators of ClpP; ATP-dependent Clp protease proteolytic subunit (Bacillus subtilis (strain 168)), P80244; purified B. subtilis ClpP, FRET peptide cleavage, 20 min; Potency, µM (highest dose often 57.5 µM); 340,000 tested, 1.9% active; active means well fitted falling curve with a large enough effect; inconclusive means small, poorly fitted or top-dose-only effect; inactive means no such curve, though single readings can be large or run the other way; further: the source files actives as falling curves though it sought activators and does not explain the sign; nearly all actives have a fitted effect of over 65% in size
Target sequence (P80244 whole entry, looked up): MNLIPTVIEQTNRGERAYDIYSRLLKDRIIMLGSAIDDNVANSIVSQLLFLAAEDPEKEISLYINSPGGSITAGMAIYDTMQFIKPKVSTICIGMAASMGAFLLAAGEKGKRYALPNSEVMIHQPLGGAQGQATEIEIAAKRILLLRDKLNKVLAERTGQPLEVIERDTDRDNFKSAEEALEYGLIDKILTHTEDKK
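Purified B. subtilis ClpP, 10 microg/mL final in Tris/HCl pH8 with KCl, BSA, glycerol and Tween-20, cleaved an Abz/nitrotyrosine-quenched decapeptide. Fluorescence (ex 320, em 430) was read at 0 and 20 min at room temperature. Delta was normalized to 5.8 microM ADEP and DMSO/no-enzyme controls.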
TDP1 cell noCPT – qHTS for Inhibitors of human tyrosyl-DNA phosphodiesterase 1 (TDP1): qHTS in cells in absence of CPT | 420,000 tested, 15% active | Potency, µM (doses to about 46.2 µM), actives largely listed as inhibitors | DT40 Tdp1-/- hTDP1 cells, no CPT, ATP luminescence, 48 h; further: nearly all actives have a fitted effect of over 55% in size
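A cellular qHTS used chicken DT40 cells lacking endogenous Tdp1 but carrying stably transfected human TDP1. Compounds were applied without camptothecin, and cell growth kinetics were judged by ATP-dependent luminescence after ≥48 hr.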
Of the large screens only hits and unclear results are named; the others gave an inactive call; ! = not confirmed by another sample. Unless noted, the call rests on the fitted dose curve; in most records, active means well fitted curve in the direction sought with a large enough effect; inconclusive means small, poorly fitted or top-dose-only effect, or another doubt; inactive means no such curve, though single readings can be large; an effect the other way counts as inactive or inconclusive.

CCOc1cc(CNc2ccc(O)cc2)cc(Br)c1OCc1ccccc1	TDP1 cell CPT 23µM, TDP1 cell noCPT 16µM
CCC(=O)c1ccc(NC(C)=O)cc1O	none
Cc1cc(/C=N/NC(=O)Cn2c3ccccc3c(=O)c3ccccc32)c(C)n1-c1ccc(Cl)cc1	TDP1 cell CPT inconclusive, TDP1 cell noCPT 29.1µM (no result: ClpP mod)
CCCc1nc(-c2ccccc2)c(-c2ccc(OC)c(OC)c2)c(=O)[nH]1	none
CCCS(=O)(=O)NC(=O)C1(C)CCN(C(=O)COc2ccccc2)C1 (stereo not drawn)	none (no result: TDP1 inh)
CSc1ccccc1C(=O)NCCCn1ccnc1	none (no result: ClpP mod)
COc1ccc([N+](=O)[O-])cc1NC(=O)C(C)N(C)Cc1cccc(OC)c1OC (stereo not drawn)	TDP1 cell CPT 20.6µM, TDP1 cell noCPT 16.4µM
C[C@H](CO)N1C[C@H](C)[C@@H](CN(C)S(=O)(=O)c2ccccc2)Oc2c(NC(=O)NC3CCCCC3)cccc2C1=O	TDP1 cell CPT 18µM, TDP1 cell noCPT inconclusive
CC(C)C[C@H](NC(=O)c1nc[nH]c1C(=O)N[C@@H](CC(C)C)C(=O)OC(C)(C)C)C(=O)OC(C)(C)C	TDP1 cell CPT 23µM, TDP1 cell noCPT inconclusive
CCN(Cc1ccccc1)c1ccc(/C=N/NC(=S)NC(C)C)cc1	TDP1 cell CPT 2.6µM, ClpP mod inconclusive, TDP1 cell noCPT 2.9µM
CCOC(=O)c1c(C)[nH]c(C(=O)N/N=C/c2ccc(OC)c(OC)c2)c1C	TDP1 cell CPT 1.2µM, TDP1 cell noCPT 0.92µM
COc1ccc(N=C2c3ccccc3-c3ccc([N+](=O)[O-])cc32)cc1	none (no result: TDP1 inh, ClpP mod)
CC(=O)c1ccc(N2CCN(C(=O)C3CCN(C(=O)Nc4ccccc4)CC3)CC2)cc1	TDP1 cell CPT inconclusive, TDP1 cell noCPT inconclusive
Cc1cccc(N2CCN(C(=O)c3cc(S(=O)(=O)N4CCOCC4)cn3C)CC2C)c1 (stereo not drawn)	TDP1 cell CPT inconclusive
Cc1c(C(=O)O)oc2c1-c1nn(Cc3ccccc3Cl)cc1CC2	TDP1 cell noCPT inconclusive
O=C(NCc1ccncc1)Nc1ccccc1	none
COc1ccc(/C=C/C(=O)NC(=S)Nc2cc3oc4ccccc4c3cc2OC)cc1	TDP1 cell CPT 9.2µM, TDP1 cell noCPT inconclusive (no result: ClpP mod)
O=C(c1sccc1Br)N1CCN(Cc2ccc3c(c2)OCO3)CC1	TDP1 cell noCPT inconclusive (no result: ClpP mod)
O=S(=O)(c1ccc(Br)cc1Cl)N1CCN(CCO)CC1	none (no result: ClpP mod)
CN(CC1COc2ccccc2O1)C(=O)c1ccc(Cl)c(S(=O)(=O)N2CCCCCC2)c1 (stereo not drawn)	TDP1 cell CPT 16µM, TDP1 cell noCPT inconclusive
CC1(C)[C@@H](O)CC[C@]2(C)[C@H]3C(=O)C=C4[C@@H]5C[C@@](C)(C(=O)O)CC[C@]5(C)CC[C@@]4(C)[C@]3(C)CC[C@@H]12	TDP1 cell CPT 7.5µM!, TDP1 cell noCPT 2.4µM!
Cc1cc(-n2c(SCc3ccccc3F)nc3n[nH]c(C)c3c2=N)ccc1Cl	TDP1 cell CPT inconclusive, TDP1 cell noCPT inconclusive
O=C(COC(=O)/C=C/C(=O)OCC(=O)NC12CC3CC(CC(C3)C1)C2)NC12CC3CC(CC(C3)C1)C2	TDP1 cell CPT 13µM, TDP1 cell noCPT 14.6µM
O=C(COC(=O)c1cccc2c1C(=O)c1ccccc1C2=O)NC1CCCCC1	TDP1 cell CPT inconclusive, TDP1 cell noCPT inconclusive (no result: ClpP mod)
CCOC(=O)c1ccc(N2C(=O)c3n[nH]c(-c4ccco4)c3C2c2ccc(OC)cc2OC)cc1 (stereo not drawn)	TDP1 cell CPT 23µM, TDP1 cell noCPT 18µM
CCC1CN(CC(=O)N(C)Cc2nc3ccccc3[nH]2)Cc2cc(OC)ccc2O1 (stereo not drawn)	none (no result: TDP1 inh, ClpP mod)
Cc1ccc(NC(=O)CSc2nnc(C3CC3)n2C)cc1S(=O)(=O)N1CCCCC1	none
COc1ccc(Cc2nc(-c3ccc(NC(=O)c4cccnc4)cc3)no2)cc1	TDP1 cell CPT 5.8µM, TDP1 cell noCPT 6.5µM
CCCc1cc(-c2n[nH]c(=S)n2CC(C)C)cs1	TDP1 cell CPT inconclusive, TDP1 cell noCPT 20.6µM
COc1ccc(NC(=O)Cn2cnc3ccc(S(=O)(=O)N4CCC(C)CC4)cc3c2=O)cc1Cl	TDP1 cell CPT 7.3µM, TDP1 cell noCPT 4.1µM
COc1cc(OC)cc(-c2cc3nc(C)c(CCC(=O)NCc4ccccc4)c(C)n3n2)c1	TDP1 cell CPT inconclusive, TDP1 cell noCPT 18.4µM
CC1CC(C)(C)CC2(C1)NC(=S)N(c1ccccc1)N2 (stereo not drawn)	ClpP mod 16µM, TDP1 cell noCPT inconclusive
NC(=O)CSc1nnc(-c2cc(-c3ccc(Cl)cc3)nc3ccccc23)o1	none (no result: ClpP mod)
Cc1cnc(CNc2cc(-c3ccc(N(C)C)cc3)ncn2)cn1	none (no result: TDP1 inh, ClpP mod)
Cc1cc(Nc2ccc(C)c(Cl)c2)n2nc(Cc3ccccc3)nc2n1	TDP1 cell CPT inconclusive, TDP1 cell noCPT inconclusive
Cc1cc(Br)ccc1NC(=O)CNC(=O)Cn1ncc(Cl)c(Cl)c1=O	TDP1 cell CPT 4.1µM, TDP1 cell noCPT 3.7µM (no result: TDP1 inh, ClpP mod)
COc1cccc(NC(=O)COC(=O)COc2cccc3c2OC(C)(C)C3)c1	none
COc1cc(SC)ccc1C(=O)Nc1ccc(Br)cn1	TDP1 cell CPT inconclusive, TDP1 cell noCPT 13µM
O=C(NNC(=O)C1CCN(Cc2ccc(Cl)c(Cl)c2)CC1)c1cccs1	ClpP mod inconclusive, TDP1 cell noCPT 16µM
Cc1cccc(OCCn2c(-c3ccco3)nc3ccccc32)c1	TDP1 cell CPT inconclusive, ClpP mod 25µM, TDP1 cell noCPT inconclusive
COc1ccc(CN(CCC(c2ccc(F)cc2)C2CCOC(C)(C)C2)C(=O)c2ccco2)cc1 (stereo not drawn)	TDP1 cell CPT 21µM, TDP1 cell noCPT 16µM (no result: ClpP mod)
Cc1nc(N2CCN(C(=O)c3cccs3)CC2)c2c3c(sc2n1)CCCC3	TDP1 cell CPT inconclusive, TDP1 cell noCPT inconclusive (no result: ClpP mod)
O=C(Nc1ccc(OC(F)(F)F)cc1)Nc1cccc([N+](=O)[O-])c1	TDP1 cell CPT 2.9µM, TDP1 cell noCPT 4.1µM
CC(=O)Nc1ccc(OCC(=O)NCCc2ccccc2)cc1	none (no result: ClpP mod)
O=C(Nc1ccccc1)c1ccc(-n2nncc2-c2ccccc2)cc1	TDP1 cell CPT 10µM, TDP1 cell noCPT inconclusive
Cc1ccc(C)c(-n2c(N)c(C#N)c3nc4ccccc4nc32)c1	none
CCN(CC(=O)NC(C)(C)C)C(=O)c1ccccc1SCC(=O)NC1CCCCCCC1	TDP1 cell CPT inconclusive, TDP1 cell noCPT inconclusive
COc1ccc(NC(=O)c2ccc3c(c2)NC(=O)CS3)cc1S(=O)(=O)Nc1ccc(Br)cc1	TDP1 cell CPT inconclusive, TDP1 cell noCPT 29.1µM
CCCSCCCNC(=O)C1CCN(C(=O)c2cnn(-c3ccccc3)c2-n2cccc2)CC1	TDP1 cell CPT 18µM, TDP1 cell noCPT inconclusive
